# Results filed as inconclusive are left out. A call without a number means that no potency is given here. The source made the active and inactive calls. Calls follow the shape of the dose curve; as a rule, active = well fitted curve in the direction sought with a large enough effect; inconclusive = small, poorly fitted or top-dose-only effect, or another doubt; inactive = no such curve, though single readings can be large; an effect the other way counts as inactive or inconclusive.
# Tests used:
# [1] = Viability counterscreen for antagonist of constitutive androstane receptor (CAR) against the NCATS DSHEA and TCM libraries (AID 1794837); settings: CAR reporter cell line viability counterscreen, qHTS; series mostly up to 22 µM;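 also: compound exposure lasted 24 h before viability reading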
# Outline: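 Fluorescence from CellTiter-Fluor reports live-cell protease activity in HepG2-CYP2B6-hCAR cells treated for 24 h with substances alongside 48 uM CITCO.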
# [2] = Viability counterscreen for agonist of constitutive androstane receptor (CAR) against the NCATS DSHEA and TCM libraries (AID 1794838); settings: HepG2 cell viability counterscreen, CAR agonist assay, co-treated with 0.75 µM CAR antagonist; series mostly up to 40 µM;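 also: cells exposed to compound for 24 h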
# Outline: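 In agonist mode, PK11195 is added at 0.75 uM final to HepG2-CYP2B6-hCAR cells dosed with test substances. Cultures incubate 24 h at 37C before a protease-based fluorogenic viability readout.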
# [3] = target: Nuclear receptor subfamily 1 group I member 3 (Homo sapiens) (UniProt Q14994); test: Primary qHTS for agonist of constitutive androstane receptor (CAR) against the NCATS DSHEA and TCM libraries (AID 1794839); settings: CAR agonist reporter cells, qHTS luminescence, CAR antagonist co-added at 0.75 µM; series mostly up to 22 µM;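 also: HepG2 cells expressing human CAR with a CYP2B6 reporter plus PK11195 antagonist; luciferase reporter luminescence read with ONE-Glo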
# Outline: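 Cells stably carrying hCAR and a CYP2B6 reporter (HepG2 background) are seeded and allowed 5 h to adhere. Substances at multiple concentrations are added alongside 0.75 µM PK11195, and luciferase signal is measured after 24 h.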
# [4] = HepG2 viability counterscreen (readout 2: ATP content) against the NCATS DSHEA and TCM libraries (AID 1794840); settings: ATP content luminescence; series mostly up to 15.1 µM;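 also: HepG2 cells exposed to substances for about 24 h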
# Outline: (§1)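 Cytotoxicity was assessed in HepG2 cells plated at 1,000 cells/well and exposed for about 24 hours to a concentration series. Protease activity and ATP content were measured sequentially in each well.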
# [5] = HepG2 viability counterscreen (readout 1: protease activity) against the NCATS DSHEA and TCM libraries (AID 1794841); settings: qHTS concentration series; series mostly up to 15.1 µM;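 also: cells exposed to compounds for about 24 h before the protease read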
# Outline: as §1
# [6] = Primary qHTS for inhibitors of nuclear receptor binding SET domain protein 2 (NSD2) in an isogenic RCH-ACV NSD2 p.E1099K mutant (9B) (AID 1645876); settings: RCH-ACV NSD2 E1099K (9B) viability, CellTiter-Glo, 72 h; series mostly up to 44.9 µM; also: nearly all actives have a fitted effect of over 70% in size; also: potency is read from the fitted curve at half-maximal effect
# [7] = target: Glutathione peroxidase 1 (Homo sapiens) (UniProt P07203); test: Primary qHTS Assay for Inhibitors of Recombinant Selenoprotein Glutathione Peroxidase 1 (GPX1) (AID 1845191); settings: recombinant GPX1, GR-coupled NADPH fluorescence, 15 min; series mostly up to 48.8 µM; also: nearly all actives have a fitted effect of over 65% in size
# Outline: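 GR-coupled readout: NADPH consumption tracked by fluorescence, ex 340/em 450 nm, at t=0 and after 15 min at RT. Final mix 10 nM GPX1, 1 mM GSH, 0.5 mM CHP, 0.5 mM NADPH, 100 nM GR, 0.01% BSA, following 30 min enzyme–compound preincubation.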
# [8] = Primary qHTS for inhibitors of nuclear receptor binding SET domain protein 2 (NSD2) in an RCH-ACV wild type WT cells (2C) (AID 1645877); settings: RCH-ACV (leukaemia line) NSD2 WT (2C) viability, CellTiter-Glo, 72 h; series mostly up to 44.9 µM; also: potency is read from the fitted curve at half-maximal effect; nearly all actives have a fitted effect of over 70% in size
# [9] = target: Catechol O-methyltransferase (Homo sapiens) (UniProt P21964); test: Confirmatory Screen for Target Class Profiling of Small Molecule Inhibitors of Methyltransferases (AID 1745852); settings: MTase-Glo luminescence, SAH detection, recombinant enzyme; measured here: COMT max response; stronger effect = lower value
# [10] = target: Guanidinoacetate N-methyltransferase (Homo sapiens) (UniProt Q14353); test: as above; settings: MTase-Glo luminescence, SAH detection, recombinant enzyme; activity change, negative = inhibition: at 57.3 µM (top of the series) unless noted; series mostly up to 57.3 µM
# [11] = target: Nicotinamide N-methyltransferase (Homo sapiens) (UniProt P40261); test: as above; settings: MTase-Glo luminescence, SAH detection, recombinant enzyme; measured here: NNMT max response; stronger effect = lower value
# [12] = target: Phenylethanolamine N-methyltransferase (Homo sapiens) (UniProt P11086); test: as above; settings: MTase-Glo luminescence, SAH detection, recombinant enzyme; measured here: PNMT max response; stronger effect = lower value
# Chain of Phenylethanolamine N-methyltransferase (Homo sapiens) (P11086 whole entry, looked up): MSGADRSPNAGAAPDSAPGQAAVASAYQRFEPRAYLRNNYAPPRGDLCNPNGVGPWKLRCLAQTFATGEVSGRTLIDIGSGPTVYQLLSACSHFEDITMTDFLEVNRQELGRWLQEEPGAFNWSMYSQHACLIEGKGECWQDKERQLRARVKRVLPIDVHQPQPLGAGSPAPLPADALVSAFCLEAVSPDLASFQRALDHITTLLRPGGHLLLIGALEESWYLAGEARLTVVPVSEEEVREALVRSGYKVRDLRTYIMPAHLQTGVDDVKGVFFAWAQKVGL
# Chain of Glutathione peroxidase 1 (Homo sapiens) (P07203 whole entry, looked up): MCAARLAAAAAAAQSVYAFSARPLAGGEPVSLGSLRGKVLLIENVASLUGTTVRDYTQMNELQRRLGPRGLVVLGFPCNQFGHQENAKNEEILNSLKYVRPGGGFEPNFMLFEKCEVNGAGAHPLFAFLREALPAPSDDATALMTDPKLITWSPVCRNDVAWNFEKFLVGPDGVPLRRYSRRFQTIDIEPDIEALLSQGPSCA
# Chain of Nicotinamide N-methyltransferase (Homo sapiens) (P40261 whole entry, looked up): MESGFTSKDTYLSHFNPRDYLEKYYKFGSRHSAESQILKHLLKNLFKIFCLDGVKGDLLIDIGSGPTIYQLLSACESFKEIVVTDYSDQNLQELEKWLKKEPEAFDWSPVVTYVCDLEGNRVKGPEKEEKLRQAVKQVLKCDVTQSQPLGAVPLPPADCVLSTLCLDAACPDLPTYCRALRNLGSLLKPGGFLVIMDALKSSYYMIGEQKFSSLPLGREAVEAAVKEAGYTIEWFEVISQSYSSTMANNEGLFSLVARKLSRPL
# Chain of Catechol O-methyltransferase (Homo sapiens) (P21964 whole entry, looked up): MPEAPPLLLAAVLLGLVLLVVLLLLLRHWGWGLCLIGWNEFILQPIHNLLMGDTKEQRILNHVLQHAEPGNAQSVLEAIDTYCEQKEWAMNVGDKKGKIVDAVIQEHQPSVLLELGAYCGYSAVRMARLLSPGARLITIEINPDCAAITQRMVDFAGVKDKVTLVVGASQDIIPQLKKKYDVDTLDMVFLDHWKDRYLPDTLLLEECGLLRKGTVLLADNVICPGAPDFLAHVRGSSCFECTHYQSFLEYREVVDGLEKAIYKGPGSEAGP
# Chain of Nuclear receptor subfamily 1 group I member 3 (Homo sapiens) (Q14994 whole entry, looked up): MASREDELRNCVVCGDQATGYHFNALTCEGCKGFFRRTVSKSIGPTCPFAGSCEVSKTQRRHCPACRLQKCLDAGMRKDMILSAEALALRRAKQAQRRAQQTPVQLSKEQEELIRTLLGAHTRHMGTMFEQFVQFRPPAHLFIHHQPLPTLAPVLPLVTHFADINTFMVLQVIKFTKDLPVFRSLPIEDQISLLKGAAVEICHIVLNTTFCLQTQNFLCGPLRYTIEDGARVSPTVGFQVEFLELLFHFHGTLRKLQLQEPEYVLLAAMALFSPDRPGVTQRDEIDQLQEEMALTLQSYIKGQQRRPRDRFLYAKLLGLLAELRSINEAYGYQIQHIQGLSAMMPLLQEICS
smiles,measurement,setting,value
C[C@@]12CC[C@@H]3[C@@](CC[C@H]4[C@@]3(C)CCC[C@@]4(C)C(=O)O)(CC1=O)C2,outcome,[1],inactive
same,outcome,[2],inactive
same,outcome,[3],inactive
same,outcome,[4],inactive
same,outcome,[5],inactive
C/C(=C\CC[C@@H](C)[C@H]1CC(O)[C@@]2(C)C3CC[C@H]4C(C)(C)[C@@H](OC5OCC(O)C(O)C5OC5OC(CO)C(O)C(O)C5O)CC[C@@]45C[C@@]35CC(O)[C@]12C)C(=O)O (stereo partly drawn),Potency,[6],inactive
same,Potency,[7],inactive
CCC[C@@H]1O[C@@H]2C[C@H]3[C@@H]4CCC5=CC(=O)C=C[C@]5(C)[C@H]4[C@@H](O)C[C@]3(C)[C@]2(C(=O)CO)O1,Potency,[8],0.0058 µM (active)
same,Potency,[7],inactive
CN1CCN(C(=O)c2ccc3cc(CCNc4ncnc5ccc(C#N)cc45)ccc3c2)CC1,Potency,[8],1.32 µM (active)
same,activity,[9],-7.48%
same,"activity change, negative = inhibition",[10],-3.33%
same,activity,[11],-11.9%
same,activity,[12],-8.1%
same,Potency,[7],inactive
CC1=C2C(O)C(=O)OC(c3ccoc3)C2(C)CCC1O (stereo not drawn),Potency,[6],inactive
same,Potency,[7],inactive
C[C@@H]1CCC2C(C)(C)[C@H](O)CC[C@]2(C)[C@@]12Cc1c(O)cc3c(c1O2)CNC3=O (stereo partly drawn),Potency,[6],inactive
same,Potency,[7],inactive
C=CC(C)(C)C12C=C(OC)C(=O)N3C(C(C)C)C(=O)NC31N(OC)c1ccccc12 (stereo not drawn),Potency,[6],inactive
same,Potency,[7],inactive
CC(=O)O[C@]1(C(C)=O)CC[C@H]2[C@@H]3C[C@H](C)C4=CC(=O)C=C[C@]4(C)[C@@]3(F)[C@@H](O)C[C@@]21C,Potency,[8],0.0129 µM (active)
same,Potency,[7],inactive
FC(F)(F)c1cc(-c2ncn(/C=C\c3nnco3)n2)cc(C(F)(F)F)c1,Potency,[6],2.3 µM (active)
same,Potency,[7],inactive
C[C@@H]1O[C@@H](O[C@H]2[C@H](O)[C@@H](O[C@@H]3O[C@H](CO)[C@@H](O)[C@H](O[C@@H]4O[C@H](CO)[C@@H](O)[C@H](O)[C@H]4O)[C@H]3O)[C@H](O[C@H]3CC[C@@]4(C)C(=CC[C@@H]5C4CC[C@@]4(C)C5C[C@@H]5OC6(CC[C@@](C)(CO[C@@H]7O[C@H](CO)[C@@H](O)[C@H](O)[C@H]7O)O6)[C@@H](C)[C@@H]54)C3)O[C@@H]2CO)[C@H](O)[C@H](O)[C@H]1OC1OC(CO)C(O)C(O)C1O (stereo partly drawn),outcome,[6],inactive [at 9.23 µM]
same,"activity, negative = inhibition",[7],1.32% [at 9.52 µM] (inactive)
C[C@@H]1O[C@@H](O[C@H]2[C@H](O[C@H]3[C@H](O[C@H]4CC[C@@]5(C)C(CC[C@]6(C)C5CC=C5[C@@H]7CC(C)(C)CC[C@]7(C(=O)O[C@@H]7O[C@H](CO)[C@@H](O[C@@H]8O[C@@H](C)[C@H](O)[C@@H](O)[C@H]8O)[C@H](O)[C@H]7O)CC[C@]56C)C4(C)C)OC[C@H](O)[C@@H]3O)O[C@H](CO)[C@@H](O)[C@@H]2O)[C@H](O)[C@H](O)[C@H]1O (stereo partly drawn),"activity change, negative = viability loss",[6],-8.33% [at 9.23 µM] (inactive)
same,outcome,[7],inactive [at 9.52 µM]
CCC(C)/C=C(C)/C=C/c1cc2c(cn1)C(=O)C(C)(OC(C)=O)C(O)=C2Cl (stereo not drawn),Potency,[6],inactive
same,Potency,[7],inactive
C=C1CCC2C(C(C)(C)O)CCC2(C)CC(O)C(=C)CCC1O (stereo not drawn),Potency,[8],10.1 µM (active)
same,Potency,[7],inactive
Cn1cncc1C(N)(c1ccc(Cl)cc1)c1ccc2c(c1)c(-c1cccc(Cl)c1)cc(=O)n2C (stereo not drawn),Potency,[6],4.17 µM (active)
same,Potency,[7],inactive
C[C@@H]1O[C@@H](O[C@H]2[C@H](O)[C@@H](C(=O)O)O[C@@H](O[C@H]3CC[C@@]4(C)C(CC[C@]5(C)C4CC=C4C6CC(C)(C)CC[C@]6(C(=O)O)CC[C@]45C)C3(C)C)[C@@H]2O[C@@H]2OC[C@@H](O)[C@H](O)[C@H]2O)[C@H](O)[C@H](O)[C@H]1O (stereo partly drawn),outcome,[6],inactive [at 9.23 µM]
same,Potency,[7],inactive
C/C=C1\[C@H](O[C@@H]2O[C@H](CO)[C@@H](O)[C@H](O)[C@H]2O)OC=C(C(=O)OC)[C@H]1CC(=O)OC[C@H]1O[C@@H](OCCc2ccc(O)cc2)[C@H](O)[C@@H](O)[C@@H]1O,Potency,[6],inactive
same,Potency,[7],inactive
OCC(CO[C@@H]1O[C@H](CO)[C@@H](O)[C@H](O)[C@H]1O)c1ccc2c(c1)OCO2 (stereo partly drawn),Potency,[6],inactive
same,Potency,[7],inactive
COc1cc2c3c(cc4ccccc4c3c1O)NC2=O,Potency,[6],inactive
same,Potency,[7],inactive
COc1cc(O)cc(/C=C/c2ccc(O[C@@H]3O[C@H](CO)[C@@H](O)[C@H](O)[C@H]3O)cc2)c1,Potency,[6],8.93 µM (active)
same,Potency,[7],inactive
CC1(C)CC[C@@]2(C(=O)O[C@@H]3O[C@H](CO)[C@@H](O)[C@H](O)[C@H]3O)C(C1)C1=CCC3[C@@]4(C)CC[C@@H](O[C@@H]5O[C@H](C(=O)O)[C@@H](O[C@@H]6OC[C@@H](O)[C@H](O)[C@H]6O)[C@H](O[C@@H]6OC[C@](O)(CO)[C@H]6O)[C@H]5O)C(C)(C)C4CC[C@@]3(C)[C@]1(C)C[C@H]2O (stereo partly drawn),"activity change, negative = viability loss",[6],-47.8% [at 9.23 µM] (inactive)
same,Potency,[7],inactive
CC/C=C/CC1=C(CCCCC(CCC(=O)O)OC(C)=O)CCC1=O (stereo not drawn),Potency,[8],12.7 µM (active)
same,Potency,[7],inactive
O=C(NOCC(O)CO)c1ccc(F)c(F)c1Nc1ccc(I)cc1F (stereo not drawn),Potency,[6],inactive
same,Potency,[7],inactive
CC(=O)OCC1(O)CCC2C(COC3OC(CO)C(O)C(O)C3OC(=O)/C=C/c3ccc(O)cc3)=COC(OC(=O)CC(C)C)C21 (stereo not drawn),Potency,[6],inactive
same,Potency,[7],inactive
C[C@@H]1O[C@@H](O[C@H]2[C@H](O[C@H]3CC[C@@]4(C)C(CC[C@]5(C)C4C=C[C@]46OC[C@@]7(CCC(C)(C)C[C@H]74)[C@@H](O)C[C@]65C)[C@]3(C)CO)O[C@H](CO)[C@@H](O)[C@@H]2O[C@@H]2O[C@H](CO)[C@@H](O[C@@H]3O[C@@H](C)[C@H](O)[C@@H](O)[C@H]3O)[C@H](O)[C@H]2O)[C@H](O)[C@H](O)[C@H]1O (stereo partly drawn),Potency,[8],3.88 µM (active)
same,Potency,[7],inactive
CC(C)=C/C=C\[C@H](C)[C@H]1CC[C@]2(C)C[C@@H]3C(C)=CC(=O)C3/C(CO)=C\C[C@@H]12 (stereo partly drawn),Potency,[8],11.3 µM (active)
same,Potency,[7],inactive
C=C(C(=O)O)[C@@H]1CC[C@@]2(C)CC[C@H](O)[C@@]2(C(C)=O)C1,Potency,[8],16.3 µM (active)
same,activity,[9],-66.3%
same,"activity change, negative = inhibition",[10],-6.04%
same,activity,[11],-3.52%
same,activity,[12],-3.81%
same,Potency,[7],inactive

# From PubChem BioAssay (NCATS)
